Laboratory results published in PubChem BioAssay (Tox21).
Records with an inconclusive call do not appear. Where a call stands in place of a potency, no number is given. The source made the active and inactive calls. Unless noted, calls come from the whole dose curve.

Experiments:
[1] = Nuclear factor erythroid 2-related factor 2/antioxidant responsive element (Nrf2/ARE) small molecule agonists: luciferase reporter gene qHTS assay in human keratinocytes (AID 1919969); note: nearly all actives have a fitted effect of over 35% in size
[2] = molecular target: Gonadotropin-releasing hormone receptor (Homo sapiens) (UniProt P30968); assay: Human gonadotropin-releasing hormone receptor (GnRHR) small molecule agonists, calcium flux assay in GnRHR-HEK293 cells (AID 1920063); note: nearly all actives have a fitted effect of over 35% in size
Gonadotropin-releasing hormone receptor (Homo sapiens), sequence (P30968 whole entry, looked up): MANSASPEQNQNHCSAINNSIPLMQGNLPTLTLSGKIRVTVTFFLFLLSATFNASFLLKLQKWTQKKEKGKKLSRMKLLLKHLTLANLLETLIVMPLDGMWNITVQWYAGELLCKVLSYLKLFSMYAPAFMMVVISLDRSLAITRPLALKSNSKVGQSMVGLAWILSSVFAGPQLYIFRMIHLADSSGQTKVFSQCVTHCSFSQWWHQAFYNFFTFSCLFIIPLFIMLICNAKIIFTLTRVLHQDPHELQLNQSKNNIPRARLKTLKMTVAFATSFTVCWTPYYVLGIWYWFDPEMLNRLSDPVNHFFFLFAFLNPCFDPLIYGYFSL
Outline: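 Calcium-dye fluorescence, Ex/Em=480/540, recorded every 1 sec over 3 min after compound addition to GnRHR-HEK293 cells. Cells had been seeded 18 hours earlier and dye-loaded for 1 hour at 37 C. Fifteen concentrations, triplicates.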

[3] = molecular target: KiSS-1 receptor (Homo sapiens) (UniProt Q969F8); assay: Human kisspeptin (KISS1R) small molecule agonists, calcium flux assay in KISS1R-HEK293 cells (AID 1920064; active = well fitted activation curve with a large enough effect in the repeat runs)
KiSS-1 receptor (Homo sapiens), sequence (Q969F8 whole entry, looked up): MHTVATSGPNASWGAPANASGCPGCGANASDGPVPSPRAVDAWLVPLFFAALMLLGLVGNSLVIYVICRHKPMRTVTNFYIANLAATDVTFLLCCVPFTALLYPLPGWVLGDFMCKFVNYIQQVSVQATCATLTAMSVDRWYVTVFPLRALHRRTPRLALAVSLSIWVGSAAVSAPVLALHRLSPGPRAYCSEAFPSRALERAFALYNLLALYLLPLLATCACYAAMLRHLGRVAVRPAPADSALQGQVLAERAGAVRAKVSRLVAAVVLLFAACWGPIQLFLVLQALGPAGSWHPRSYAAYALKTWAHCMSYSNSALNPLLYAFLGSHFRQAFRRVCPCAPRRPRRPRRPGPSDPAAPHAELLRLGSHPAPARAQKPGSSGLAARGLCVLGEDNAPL
Outline: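 Calcium flux read-out: kinetic fluorescence at Ex/Em=480/540, 1 s intervals over 3 min, after pin-tool compound addition to dye-loaded KISS1R-HEK293 cells. Fifteen concentrations, triplicates.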

[4] = G protein-coupled receptor (GPCR) small molecule agonists, calcium flux assay: HEK293 wild type cell line counter screen (AID 1920065)
Outline: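 Agonist mode; 18 h seeding at 37 C, 1 h dye load at 37 C; compounds pinned from DMSO, ATP as positive control; kinetic fluorescence 480/540 nm, 3 min, 1 s reads; 15 concentrations, triplicate.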

[5] = p53 small molecule agonists, cell-based qHTS assay with human liver microsomes (AID 1963577);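 note: p53 response element beta-lactamase reporter cells with liver microsomes plus NADPH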
Outline: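 With metabolic activation: human liver microsomes (0.5 mg/mL final) plus NADPH (0.5 mg/mL final) added alongside compounds to p53RE-bla cells; 16 h 37 C exposure; beta-lactamase read by LiveBLAzer fluorescence.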

[6] = p53 small molecule agonists, cell-based qHTS assay with rat liver microsomes (AID 1963578)
Outline: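 Metabolic activation by rat liver microsomes and NADPH, each 0.5 mg/mL final, added right after compounds to p53RE-bla reporter cells (4,000/well, plated 5 h earlier). 16 h at 37 C, then LiveBLAzer substrate for 2 h at room temperature in the dark; fluorescence read-out.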

[7] = p53 small molecule agonists, cell-based qHTS assay with human liver microsomes: qHTS cell viability counter screen (AID 1963579); note: nearly all actives have a fitted effect of over 45% in size
Outline: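 Metabolic activation used human liver microsomes and NADPH, both 0.5 mg/mL final, over 16 hours at 37 C on p53RE-bla cells (4,000/well). Cytotoxicity measured by CellTiter-Glo luminescence, 30 min at room temperature.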

[8] = p53 small molecule agonists, cell-based qHTS assay with rat liver microsomes: qHTS cell viability counter screen (AID 1963580); note: nearly all actives have a fitted effect of over 45% in size
Outline: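 Cytotoxicity counter screen: intracellular ATP read by CellTiter-Glo luminescence in the p53 reporter wells. HCT-116 p53RE-bla cells were treated for 16 h at 37 C alongside rat liver microsomes and NADPH, each 0.5 mg/mL final.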

[9] = p53 small molecule agonists, cell-based qHTS assay: qHTS cell viability counter screen (AID 1963581); note: nearly all actives have a fitted effect of over 45% in size
Outline: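 Cytotoxicity read-out: ATP-based luminescence (CellTiter-Glo, 30 min RT) measured in the same wells as the p53 reporter assay, HCT-116 p53RE-bla cells, 16 h compound exposure at 37 C.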

[10] = p53 small molecule agonists, cell-based qHTS assay (AID 1963582; active = well fitted activation curve with a large enough effect in the signal ratio in the repeat runs, not every such curve was filed as active; the % refers to the signal ratio)
Outline: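 Fluorescence intensity read-out of a beta-lactamase reporter under a p53 response element. Cells were exposed to DMSO-dissolved compounds for 16 h at 37 C, then developed with FRET substrate for 2 h at RT.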

[11] = molecular target: 5-hydroxytryptamine receptor 2A (Homo sapiens) (UniProt P28223); assay: 5-hydroxytryptamine receptor 2A (HTR2A) small molecule antagonists, cell-based qHTS assay (AID 1963586); note: nearly all actives have a fitted effect of over 45% in size
5-hydroxytryptamine receptor 2A (Homo sapiens), sequence (P28223 whole entry, looked up): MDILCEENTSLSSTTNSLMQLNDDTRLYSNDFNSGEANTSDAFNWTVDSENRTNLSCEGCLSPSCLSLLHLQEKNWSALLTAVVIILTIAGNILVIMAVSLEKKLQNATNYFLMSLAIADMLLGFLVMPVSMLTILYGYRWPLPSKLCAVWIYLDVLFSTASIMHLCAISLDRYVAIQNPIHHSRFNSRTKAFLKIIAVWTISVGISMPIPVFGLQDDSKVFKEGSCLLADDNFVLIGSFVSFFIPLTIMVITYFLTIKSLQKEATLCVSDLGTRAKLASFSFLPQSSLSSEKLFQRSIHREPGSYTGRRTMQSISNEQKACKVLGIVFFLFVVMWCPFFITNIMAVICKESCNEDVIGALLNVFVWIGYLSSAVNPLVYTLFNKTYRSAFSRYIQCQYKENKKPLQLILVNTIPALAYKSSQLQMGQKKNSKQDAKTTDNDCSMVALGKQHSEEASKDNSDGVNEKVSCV
Outline: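 CHO cells stably expressing human HTR2A were plated for 18 h at 37 C, then loaded with calcium dye for 1 h. Compounds were preincubated 5 min at room temperature before DOI (4 nM solution) was added. Kinetic fluorescence was read for 3 min.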

[12] = molecular target: 5-hydroxytryptamine receptor 2A (Homo sapiens) (UniProt P28223); assay: 5-hydroxytryptamine receptor 2A (HTR2A) small molecule agonists, cell-based qHTS assay (AID 1963587); note: nearly all actives have a fitted effect of over 30% in size
Outline: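 Kinetic calcium-flux fluorescence (2 min, 1 sec intervals) after compound addition in agonist mode. HTR2A-CHO cells were cultured 18 h, then dye-loaded 1 h at 37 C.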

[13] = molecular target: Muscarinic acetylcholine receptor M1 (Homo sapiens) (UniProt P11229); assay: Cholinergic receptor muscarinic 1 (CHRM1) small molecule agonists, cell-based qHTS assay (AID 1963589); note: nearly all actives have a fitted effect of over 35% in size
Muscarinic acetylcholine receptor M1 (Homo sapiens), sequence (P11229 whole entry, looked up): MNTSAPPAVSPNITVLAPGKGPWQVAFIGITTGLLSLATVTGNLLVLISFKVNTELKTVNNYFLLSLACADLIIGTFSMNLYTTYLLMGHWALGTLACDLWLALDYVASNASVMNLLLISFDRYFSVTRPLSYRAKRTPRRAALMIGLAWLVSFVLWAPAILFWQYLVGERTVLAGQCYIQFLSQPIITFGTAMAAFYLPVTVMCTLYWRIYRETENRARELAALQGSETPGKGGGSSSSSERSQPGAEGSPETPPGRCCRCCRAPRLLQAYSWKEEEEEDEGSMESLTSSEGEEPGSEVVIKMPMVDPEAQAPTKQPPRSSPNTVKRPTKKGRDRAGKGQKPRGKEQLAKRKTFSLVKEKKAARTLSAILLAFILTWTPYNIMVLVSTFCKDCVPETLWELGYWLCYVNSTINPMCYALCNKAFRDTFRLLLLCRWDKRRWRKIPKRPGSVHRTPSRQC
Outline: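 Calcium flux read-out: kinetic fluorescence at 1 sec intervals after pin-tool compound addition to dye-loaded CHRM1-CHO cells (human M1). Agonist mode; 15 concentrations tested in triplicate independent runs.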

[14] = cAMP Responsive Elements (CRE) small molecule agonists, cell-based qHTS assay (AID 1963590)
Outline: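 Beta-lactamase reporter readout: LiveBLAzer B/G FRET substrate, 2 h at room temperature, added after 3 h compound treatment of CRE-bla HEK 293T cells at 37 C/5% CO2.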

[15] = cAMP Responsive Elements (CRE) small molecule antagonists, cell-based qHTS assay (AID 1963591; active = well fitted inhibition curve with a large enough effect in the signal ratio in the repeat runs, not every such curve was filed as active; the % refers to the signal ratio)
Outline: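 HEK293T CRE-bla; 18 h preincubation; compound pin-transfer; NKH477 0.25 uM final, 3 h, 37 C; LiveBLAzer FRET substrate 2 h RT.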

[16] = molecular target: Beta-2 adrenergic receptor (Homo sapiens) (UniProt P07550); assay: Adrenergic beta2 receptor (ADRB2) small molecule antagonists, cell-based qHTS assay (AID 1963592); note: nearly all actives have a fitted effect of over 50% in size; note: potency is the fitted concentration of half-maximal effect
Beta-2 adrenergic receptor (Homo sapiens), sequence (P07550 whole entry, looked up): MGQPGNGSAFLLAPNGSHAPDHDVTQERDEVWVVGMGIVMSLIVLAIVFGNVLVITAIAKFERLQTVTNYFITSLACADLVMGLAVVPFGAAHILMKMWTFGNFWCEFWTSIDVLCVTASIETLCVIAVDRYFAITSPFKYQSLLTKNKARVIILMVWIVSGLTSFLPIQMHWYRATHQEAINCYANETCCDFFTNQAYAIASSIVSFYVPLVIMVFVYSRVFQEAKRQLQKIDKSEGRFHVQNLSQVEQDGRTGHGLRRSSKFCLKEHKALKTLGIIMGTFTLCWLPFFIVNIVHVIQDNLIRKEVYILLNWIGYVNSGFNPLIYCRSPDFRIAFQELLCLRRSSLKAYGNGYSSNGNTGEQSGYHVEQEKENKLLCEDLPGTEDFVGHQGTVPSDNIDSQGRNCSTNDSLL
Outline: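 Assay format: CHO-ADRB2 cells, 18-20hr seeding at 37C/5% CO2, then compound plus 1nM isoproterenol agonist mix for 0.5hr RT. Homogeneous time-resolved fluorescence cAMP detection after 1hr, expressed as 665/615 nm ratio.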

[17] = molecular target: D(2) dopamine receptor (Homo sapiens) (UniProt P14416); assay: Dopamine D2 receptor (DRD2) small molecule agonists, cell-based qHTS assay (AID 1963594); note: nearly all actives have a fitted effect of over 35% in size
D(2) dopamine receptor (Homo sapiens), sequence (P14416 whole entry, looked up): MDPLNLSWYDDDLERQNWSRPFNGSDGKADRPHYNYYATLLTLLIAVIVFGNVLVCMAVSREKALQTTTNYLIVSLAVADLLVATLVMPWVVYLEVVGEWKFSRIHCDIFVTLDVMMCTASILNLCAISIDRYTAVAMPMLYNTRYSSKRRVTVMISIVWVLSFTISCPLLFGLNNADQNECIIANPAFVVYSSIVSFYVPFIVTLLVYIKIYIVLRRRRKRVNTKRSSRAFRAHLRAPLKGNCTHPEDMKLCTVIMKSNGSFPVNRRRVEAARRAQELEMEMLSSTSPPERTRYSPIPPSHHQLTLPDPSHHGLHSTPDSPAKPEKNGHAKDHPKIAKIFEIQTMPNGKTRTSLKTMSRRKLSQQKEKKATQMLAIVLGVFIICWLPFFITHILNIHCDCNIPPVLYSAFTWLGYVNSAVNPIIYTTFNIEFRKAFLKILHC
Outline: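 cAMP accumulation in DRD2-HEK293 cells measured by HTRF after 1 h detection; compounds added 10 min before NKH477 (200nM […]) forskolin-analogue stimulation, 30 min at room temperature, with Ro20-1724 present at 0.1 mM final.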

[18] = molecular target: D(2) dopamine receptor (Homo sapiens) (UniProt P14416); assay: Dopamine D2 receptor (DRD2) small molecule antagonists, cell-based qHTS assay (AID 1963595; active = well fitted inhibition curve with a large enough effect in the signal ratio in the repeat runs, with a control signal flat; the % refers to the signal ratio)
Outline: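 HEK293 cells stably expressing DRD2 were preincubated with 0.1 mM Ro20-1724, then with compound for 10 min at room temperature. Cells were stimulated with 200 nM NKH477 plus 12 nM quinpirole for 30 min, and cAMP was read by HTRF.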

[19] = molecular target: Muscarinic acetylcholine receptor M1 (Homo sapiens) (UniProt P11229); assay: Cholinergic receptor muscarinic 1 (CHRM1) small molecule antagonists, cell-based qHTS assay (AID 1963588); note: nearly all actives have a fitted effect of over 40% in size
Outline: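 Compounds were tested at 15 concentrations in three independent runs. Dye-loaded CHRM1-CHO cells were exposed 5 min at room temperature before stimulation by acetylcholine added at 50nM. Intracellular calcium was read kinetically on FDSS for 3 min.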

[20] = molecular target: Beta-2 adrenergic receptor (Homo sapiens) (UniProt P07550); assay: Adrenergic beta2 receptor (ADRB2) small molecule agonists, cell-based qHTS assay (AID 1963593);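 note: CHO cells stably overexpressing human ADRB2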
Outline: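 CHO cells stably over-expressing ADRB2 were plated overnight at 37C, then dosed with compounds plus a stimulation mix containing 100uM IBMX and 25uM Ro-20-1724 for 0.5hr at room temperature. cAMP was measured by HTRF competition, 1hr.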

| SMILES | Potency [1] | Potency [2] | outcome [3] | outcome [4] | Potency [5] | Potency [6] | Potency [7] | Potency [8] | Potency [9] | Potency [10] | Potency [11] | Potency [12] | Potency [13] | Potency [14] | Potency [15] | Potency [16] | Potency [17] | Potency [18] | Potency [19] | Potency [20] |
| --- | --- | --- | --- | --- | --- | --- | --- | --- | --- | --- | --- | --- | --- | --- | --- | --- | --- | --- | --- | --- |
| OC(CCN1CCCCC1)(c1ccccc1)c1ccccc1 | inactive | inactive | inactive | inactive | inactive | inactive | inactive | inactive | inactive | inactive | inactive | inactive | inactive | inactive | inactive | inactive | inactive | inactive |  |  |
| O=C(O)C(O)[C@H](O)[C@@H](O)[C@H](O)[C@H](O)CO (stereo partly specified) | inactive | inactive | inactive | inactive | inactive | inactive | inactive | inactive | inactive | inactive | inactive | inactive | inactive | inactive | inactive | inactive | inactive | inactive | inactive |  |
| O=C(OCCCCCOC(=O)c1ccccc1)c1ccccc1 | inactive | inactive | inactive | inactive | inactive | inactive | inactive | inactive | inactive | inactive | inactive | inactive | inactive |  | inactive | inactive | inactive | inactive | inactive | inactive |
| O=C(NCC1CN(c2ccc(N3CCOCC3=O)cc2)C(=O)O1)c1ccc(Cl)s1 (stereo unspecified) | inactive | inactive | inactive | inactive | inactive | inactive | inactive | inactive | inactive | inactive | inactive | inactive | inactive |  | inactive | inactive | inactive | inactive | inactive | inactive |
| CC1CCc2c(N3CCC(O)CC3)c(F)cc3c(=O)c(C(=O)O)cn1c23 (stereo unspecified) | inactive | inactive | inactive | inactive | inactive | inactive | inactive | inactive | inactive | inactive | inactive | inactive | inactive |  |  | inactive | inactive |  | inactive |  |
| C=C(C)c1ccccc1 | inactive | inactive | inactive | inactive | inactive | inactive | inactive | inactive | inactive | inactive | inactive | inactive | inactive | inactive | inactive | inactive | inactive |  |  |  |
| Cc1cc(S(=O)(=O)O)c(N)cc1Cl | inactive | inactive | inactive | inactive | inactive | inactive | inactive | inactive | inactive | inactive | inactive | inactive | inactive | inactive | inactive | inactive | inactive | inactive | inactive |  |
| CC(=O)c1ccc(C(C)=O)cc1 | inactive | inactive | inactive | inactive | inactive | inactive | inactive | inactive | inactive | inactive | inactive | inactive | inactive | inactive | inactive | inactive | inactive | inactive | inactive |  |
| NS(=O)(=O)c1cc2c(cc1C(F)(F)F)NCNS2(=O)=O | inactive | inactive | inactive | inactive | inactive | inactive | inactive | inactive | inactive | inactive | inactive | inactive | inactive | inactive | inactive | inactive | inactive | inactive | inactive |  |
| CC(C)(C)NCC(O)COc1ccc(NC(=O)NC2CCCCC2)cc1 (stereo unspecified) | inactive | inactive | inactive | inactive | inactive | inactive | inactive | inactive | inactive | inactive | inactive |  | inactive | inactive | inactive | 4.73 µM (active) |  | inactive | inactive |  |
| CC(C)=CCC/C(C)=C/COC=O | inactive | inactive | inactive | inactive | inactive | inactive | inactive | inactive | inactive | inactive | inactive | inactive | inactive | inactive | inactive | inactive | inactive | inactive | inactive |  |
| CC(C)(C#N)Nc1nc(Cl)nc(NC2CC2)n1 | inactive | inactive | inactive | inactive | inactive | inactive | inactive | inactive | inactive | inactive | inactive | inactive |  | inactive |  | inactive | inactive | inactive | inactive |  |
| Cc1ccc(C(=O)c2ccccc2)cc1 | inactive | inactive | inactive | inactive | inactive | inactive | inactive | inactive | inactive | inactive | inactive | inactive | inactive |  |  | inactive | inactive |  | inactive | inactive |
| CCOC(=O)COc1cc(-n2ncc(C(F)(F)F)c(C)c2=O)c(F)cc1Cl | inactive | inactive | inactive | inactive | inactive | inactive | inactive | inactive | inactive | inactive | inactive | inactive | inactive |  |  |  | inactive | inactive | inactive | inactive |
| CCC1(C)C(=O)N(Cl)C(=O)N1Cl (stereo unspecified) | inactive | inactive | inactive | inactive | inactive | inactive | inactive | inactive | inactive | inactive | inactive | inactive | inactive | inactive | inactive | inactive | inactive | inactive | inactive |  |
